Test results: PubChem BioAssay AID1159580 (chemical genetic matrix, 2015)
Hit rate of the full screen: of about 5,500 compounds, about 2,000 (36%) were called active. Inconclusive results (about 18%) are left out. No stated cut-off is given here; in the data, active means normalized growth mostly below about 0.91 (no sharp cut-off); inconclusive means no clear call, values can overlap the other calls; inactive means mostly above about 0.92. Some of the results follow.

Experiment: chemical genetic growth profiling, strain panel (AID 1159580);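 further: tested at 20 µM; growth read once vehicle control cultures reached saturation at 30 °C; 1 = growth at the plate median or of vehicle wells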
Conditions: growth OD

Measured: normalized growth

CC1(C)OC(=O)NC1=O
inactive: S. cerevisiae deletion strains, locus YJR075W, strain HOC1, stronger effect = lower value 0.981 | S. cerevisiae deletion strains, locus YKL009W, strain mrt4, stronger effect = lower value 0.966 | S. cerevisiae deletion strains, locus YKL068W, stronger effect = lower value 0.988 | S. cerevisiae deletion strains, locus YKL085W, strain MDH1 (second series), stronger effect = lower value 1.06 | S. cerevisiae deletion strains, locus YKL085W, strain MDH1, stronger effect = lower value 1.06 | S. cerevisiae deletion strains, locus YKL160W, strain elf1, stronger effect = lower value 1.01 | S. cerevisiae deletion strains, locus YKR001C, strain vps1, stronger effect = lower value 1.01 | S. cerevisiae deletion strains, locus YKR026C, strain gcn3, stronger effect = lower value 0.994 | S. cerevisiae deletion strains, locus YKR091W, strain srl3, stronger effect = lower value 1.01 | S. cerevisiae deletion strains, locus YLL001W, strain dnm1, stronger effect = lower value 1.02 | S. cerevisiae deletion strains, locus YLL026W, stronger effect = lower value 1.01 | S. cerevisiae deletion strains, locus YLL041C, strain sdh2, stronger effect = lower value 1.01 | S. cerevisiae deletion strains, locus YLR027C, strain aat2, stronger effect = lower value 1.01 | S. cerevisiae deletion strains, locus YLR039C, strain RIC1, stronger effect = lower value 1.02 | S. cerevisiae deletion strains, locus YLR058C, strain SHM2, stronger effect = lower value 0.983 | S. cerevisiae deletion strains, locus YLR102C, strain apc9, stronger effect = lower value 0.981 | S. cerevisiae deletion strains, locus YLR113W, strain HOG1, stronger effect = lower value 1.02 | S. cerevisiae deletion strains, locus YLR221C, strain rsa3, stronger effect = lower value 0.991 | S. cerevisiae deletion strains, locus YLR258W, strain gsy2, stronger effect = lower value 1 | S. cerevisiae deletion strains, locus YLR262C, strain YPT6 (second series), stronger effect = lower value 1.03 | S. cerevisiae deletion strains, locus YLR262C, strain YPT6, stronger effect = lower value 0.97 | S. cerevisiae deletion strains, locus YLR268W, strain sec22, stronger effect = lower value 0.989 | S. cerevisiae deletion strains, locus YLR320W, strain mms22, stronger effect = lower value 0.975 | S. cerevisiae deletion strains, locus YLR330W, strain CHS5, stronger effect = lower value 0.996 | S. cerevisiae deletion strains, locus YLR342W, strain FKS1 (second series), stronger effect = lower value 1.04 | S. cerevisiae deletion strains, locus YLR342W, strain FKS1, stronger effect = lower value 1.02 | S. cerevisiae deletion strains, locus YLR357W, strain rsc2, stronger effect = lower value 1.03 | S. cerevisiae deletion strains, locus YLR370C, strain arc18, stronger effect = lower value 1.02 | S. cerevisiae deletion strains, locus YLR371W, strain rom2, stronger effect = lower value 0.98 | S. cerevisiae deletion strains, locus YLR384C, strain iki3, stronger effect = lower value 1.01 | S. cerevisiae deletion strains, locus YLR418C, strain cdc73, stronger effect = lower value 0.958 | S. cerevisiae deletion strains, locus YML016C, strain PPZ1, stronger effect = lower value 0.997 | S. cerevisiae deletion strains, locus YML032C, strain rad52, stronger effect = lower value 0.98 | S. cerevisiae deletion strains, locus YML120C, strain ndi1, stronger effect = lower value 1.02 | S. cerevisiae deletion strains, locus YML124C, strain tub3, stronger effect = lower value 0.983 | S. cerevisiae deletion strains, locus YMR058W, strain fet3, stronger effect = lower value 1.03 | S. cerevisiae deletion strains, locus YMR078C, strain ctf18, stronger effect = lower value 0.971 | S. cerevisiae deletion strains, locus YMR125W, strain sto1, stronger effect = lower value 1.05 | S. cerevisiae deletion strains, locus YMR129W, stronger effect = lower value 1.01 | S. cerevisiae deletion strains, locus YMR205C, strain PFK2, stronger effect = lower value 1.02 | S. cerevisiae deletion strains, locus YMR223W, strain ubp8, stronger effect = lower value 0.964 | S. cerevisiae deletion strains, locus YMR231W, strain pep5, stronger effect = lower value 1.01 | S. cerevisiae deletion strains, locus YMR263W, strain SAP30, stronger effect = lower value 0.981 | S. cerevisiae deletion strains, locus YMR307W, strain GAS1, stronger effect = lower value 1.05 | S. cerevisiae deletion strains, locus YNL067W, strain RPL9B, stronger effect = lower value 0.972 | S. cerevisiae deletion strains, locus YNL071W, strain lat1, stronger effect = lower value 1 | S. cerevisiae deletion strains, locus YNL153C, strain GIM3, stronger effect = lower value 0.989 | S. cerevisiae deletion strains, locus YNL183C, strain NPR1, stronger effect = lower value 0.975 | S. cerevisiae deletion strains, locus YNL209W, strain ssb2, stronger effect = lower value 0.996 | S. cerevisiae deletion strains, locus YNL233W, strain BNI4, stronger effect = lower value 0.983 | S. cerevisiae deletion strains, locus YNL248C, strain rpa49, stronger effect = lower value 1.07 | S. cerevisiae deletion strains, locus YNL250W, strain rad50, stronger effect = lower value 0.967 | S. cerevisiae deletion strains, locus YNL271C, strain bni1, stronger effect = lower value 0.966 | S. cerevisiae deletion strains, locus YNL298W, strain CLA4, stronger effect = lower value 0.971 | S. cerevisiae deletion strains, locus YNL307C, strain MCK1, stronger effect = lower value 0.983 | S. cerevisiae deletion strains, locus YNL322C, strain KRE1 (second series), stronger effect = lower value 1.01 | S. cerevisiae deletion strains, locus YNL322C, strain KRE1, stronger effect = lower value 1.01 | S. cerevisiae deletion strains, locus YNR049C, strain mso1, stronger effect = lower value 1.01 | S. cerevisiae deletion strains, locus YNR052C, strain pop2, stronger effect = lower value 0.971 | S. cerevisiae deletion strains, locus YOL006C, strain TOP1, stronger effect = lower value 0.926 | S. cerevisiae deletion strains, locus YOL012C, strain htz1 0.866 | S. cerevisiae deletion strains, locus YOL147C, strain pex11, stronger effect = lower value 0.973 | S. cerevisiae deletion strains, locus YOR001W, strain rrp6, stronger effect = lower value 1.02 | S. cerevisiae deletion strains, locus YOR061W, strain CKA2, stronger effect = lower value 0.994 | S. cerevisiae deletion strains, locus YOR069W, strain VPS5, stronger effect = lower value 0.991 | S. cerevisiae deletion strains, locus YOR070C, strain gyp1, stronger effect = lower value 0.999 | S. cerevisiae deletion strains, locus YOR080W, strain dia2, stronger effect = lower value 1.02 | S. cerevisiae deletion strains, locus YOR083W, strain WHI5, stronger effect = lower value 0.987 | S. cerevisiae deletion strains, locus YOR106W, strain vam3, stronger effect = lower value 1.03 | S. cerevisiae deletion strains, locus YOR136W, strain idh2, stronger effect = lower value 0.974 | S. cerevisiae deletion strains, locus YOR144C, strain elg1, stronger effect = lower value 0.976 | S. cerevisiae deletion strains, locus YOR184W, strain ser1, stronger effect = lower value 0.966 | S. cerevisiae deletion strains, locus YOR231W, strain MKK1, stronger effect = lower value 1.04 | S. cerevisiae deletion strains, locus YOR265W, strain rbl2, stronger effect = lower value 1.01 | S. cerevisiae deletion strains, locus YOR270C, strain vph1, stronger effect = lower value 1.07 | S. cerevisiae deletion strains, locus YOR290C, strain snf2, stronger effect = lower value 1.02 | S. cerevisiae deletion strains, locus YOR316C, strain cot1, stronger effect = lower value 0.98 | S. cerevisiae deletion strains, locus YPL051W, strain arl3, stronger effect = lower value 1.01 | S. cerevisiae deletion strains, locus YPL078C, strain atp4, stronger effect = lower value 1.01 | S. cerevisiae deletion strains, locus YPL106C, strain sse1, stronger effect = lower value 0.997 | S. cerevisiae deletion strains, locus YPL240C, strain hsp82, stronger effect = lower value 0.996 | S. cerevisiae deletion strains, locus YPL256C, strain CLN2, stronger effect = lower value 1.08 | S. cerevisiae deletion strains, locus YPR119W, strain clb2, stronger effect = lower value 0.977 | S. cerevisiae deletion strains, locus YPR141C, strain kar3, stronger effect = lower value 0.958 | S. cerevisiae deletion strains, locus YPR163C, strain tif3, stronger effect = lower value 0.982 | S. cerevisiae deletion strains, locus YPR167C, strain met16, stronger effect = lower value 0.972 | S. cerevisiae deletion strains, strain wtn01, stronger effect = lower value 0.982 | S. cerevisiae strains, strain wild type, stronger effect = lower value 0.998
